The results in this text go back to PubChem BioAssay (Tox21).

Where “and” joins values, the source holds several entries; their conditions need not be identical. Equal entries are not always repeated. Records with an inconclusive call do not appear. More than one record can exist for a structure, and the calls need not agree. Calls of active or inactive are those of the source. Unless noted, calls follow the shape of the dose curve; as a rule, active = well fitted curve in the direction sought with a large enough effect in the repeat runs; inconclusive = weak or mixed curves; inactive = no such curve, though single readings can be large; an effect the other way counts as inactive or inconclusive.

A short description of experiment [1]: qHTS assay to identify small molecule agonists of H2AX (AID 1224845; active = well fitted activation curve with a large enough effect in the signal ratio in the repeat runs, not every such curve was filed as active; the % refers to the signal ratio; also: potency is read from the fitted curve at half-maximal effect). In short, it runs like this:
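Wild-type CHO-K1 cells plated overnight, then exposed 3 hr at 37C to compounds at 15 concentrations (0.76% DMSO). Lysed, then HTRF anti-pH2AX(S139)-cryptate/anti-H2AX-d2 detection after 24 hr at room temperature; emissions 665 and 620 nm.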

A short description of experiment [2]: qHTS RealTime-Glo MT Cell Viability Assay in HepG2 cells - 24 hour (AID 1224867). Also: nearly all actives have a fitted effect of over 50% in size. Also: potency is read from the fitted curve at half-maximal effect. The procedure, abridged:
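Tox21 10K library screened in qHTS format on HepG2 cells carrying RealTime-Glo reagents. Compounds were added after a 5 h preincubation, and the luminescent signal from continuous culture was measured repeatedly during 40 h treatment.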

Experiment [3] is described as follows: A CellTox Green Cytotoxicity Assay to monitor cytotoxicity in HEK293 cells - 0 hour (AID 1224869). Also: nearly all actives have a fitted effect of over 50% in size. Also: potency is read from the fitted curve at half-maximal effect. The procedure, abridged: (§1)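 Dead-cell fluorescence measured kinetically: asymmetric cyanine dye, HEK293, 600 cells/well, 5 h settle, 23 nL cpd/DMSO, 37 C, reads 0–40 h every 8 h.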
The nature of experiment [4]: qHTS RealTime-Glo MT Cell Viability Assay in HepG2 cells - 40 hour (AID 1224870). Also: nearly all actives have a fitted effect of over 50% in size. Also: potency is read from the fitted curve at half-maximal effect. In short, it runs like this: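 HepG2 cells mixed with RealTime-Glo MT reagents (NanoLuc plus cell-permeant prosubstrate) were seeded at 600 cells/well, incubated 5 h at 37 C/5% CO2, then pinned with compounds in DMSO; nonlytic luminescence tracked viability during 40 h treatment.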
The nature of experiment [5]: qHTS assay to identify small molecule agonists of H2AX - cell viability counter screen (AID 1224847; calls by dose curve; also: nearly all actives have a fitted effect of over 30% in size; also: potency is read from the fitted curve at half-maximal effect). In short, it runs like this: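 Wild-type CHO-K1 cells (10% FBS medium) were plated overnight at 37C, exposed to compounds at 15 concentrations for 3 hr at 37C (0.76% DMSO final), and viability was read as CellTiter-Glo luminescence after 30 min at room temperature.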

The nature of experiment [6]: qHTS assay to identify small molecule antagonists of the estrogen related receptor (ERR) signaling pathway from Tox21 library (AID 1224848). Also: nearly all actives have a fitted effect of over 50% in size. Also: potency is read from the fitted curve at half-maximal effect. The procedure, abridged: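 First, 2,000 ERR cells per well were plated and held 6 h at 37 C/5% CO2. Next, compounds in DMSO were pinned in and left 18 h at 37 C. Finally, ONE-Glo was added and luminescence read after 30 min at room temperature.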

The nature of experiment [7]: qHTS assay to identify small molecule agonists of the estrogen related receptor (ERR) signaling pathway from Tox21 library (AID 1224849; calls by dose curve; also: nearly all actives have a fitted effect of over 15% in size). The following applies: ERR reporter cell line, ONE-Glo luciferase, 18 h. In short, it runs like this: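 Quantitative HTS in agonist format: NTP ERR cell line, compounds transferred in DMSO after 6 h plating, 18 h incubation at 37 C, ONE-Glo luminescence endpoint.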

A short description of experiment [8]: qHTS RealTime-Glo MT Cell Viability Assay in HEK293 cells - 32 hour (AID 1224868). Also: nearly all actives have a fitted effect of over 50% in size. Also: potency is read from the fitted curve at half-maximal effect. In short, it runs like this:
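Luminescence generated by NanoLuc from substrate produced by living HEK293 cells served as the viability signal. Each value reflects the reading at its stated time point during continuous 40 h compound exposure at 37 C.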

A short description of experiment [9]: A CellTox Green Cytotoxicity Assay to monitor cytotoxicity in HEK293 cells - 40 hour (AID 1224871). Also: nearly all actives have a fitted effect of over 45% in size. Also: potency is read from the fitted curve at half-maximal effect. In short, it runs like this: as §1
A short description of experiment [10]: qHTS assay to identify small molecule agonists of the hypoxia (HIF-1) signaling pathway (AID 1224846; active = well fitted activation curve with a large enough effect in the signal ratio in the repeat runs, not every such curve was filed as active; the % refers to the signal ratio). In short, it runs like this: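 Agonist mode reporter screen. ME-180 cells stably expressing bla under HRE control received test compounds in DMSO for 17 hrs (37C, 5% CO2), and beta-lactamase activity was then detected with the CCF4-AM FRET substrate.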
% is scaled to controls: 0 for no effect and ±100 for the full control effect.

As to `CCc1ccc(C(c2ccc(CC)cc2)C(Cl)Cl)cc1`, the Potency result in experiment [1], in [2], in [3] and in [4] was “inactive” throughout.
As to `CCn1c2ccccc2c2cc(N)ccc21`, the Potency result in experiment [5], in experiment [2], in experiment [8], in experiment [3], in [4] and in experiment [9] was “inactive” throughout. Moreover, the Potency in [6] was 34 µM (active). Further, the activity change, positive = activation in [7] (at 92.4 µM (top of the series)) is -48% (inactive) and -30.3% (inactive) and -32.3% (inactive).
For `CC(C)(O)CCC(C)(C)O`, the Potency entry in experiment [10], in experiment [5], in experiment [6], in experiment [2], in experiment [8] and in [3] was “inactive” throughout. Moreover, the Potency entry in [4] and in experiment [9] was “inactive” each time. Also, the activity change, positive = activation in experiment [7] (at 92.4 µM (top of the series)) is -1.25% (inactive).
On to `O=C(O)CP(=O)(O)O`, for which the Potency entry in experiment [1], in experiment [2], in experiment [8], in [3], in [4] and in experiment [9] was “inactive” throughout.
In the case of `CCOc1ccc2c(c1)C(C)=CC(C)(C)N2`, the Potency entry in [5], in experiment [6], in [2], in experiment [8], in experiment [3] and in [4] was “inactive” throughout. Besides, the Potency entry in experiment [9] is “inactive”. In experiment [7] (at 92.4 µM (top of the series)), the activity change, positive = activation was 1.57% (inactive) and 2.85% (inactive).
On to `CCN1CCCC1CNC(=O)c1cc(S(=O)(=O)CC)c(N)cc1OC` (stereo not drawn), for which the Potency result in experiment [10], in [2], in experiment [8], in experiment [3], in experiment [4] and in experiment [9] was “inactive” throughout. For the same compound, the activity change, positive = activation in experiment [7] (at 42.5 µM (top of the series)) is 2.19% (inactive).
For the compound `CC(C)(C)NCC(O)c1cc(O)cc(O)c1` (stereo not drawn), the Potency result in experiment [10], in experiment [5], in experiment [2], in experiment [8], in experiment [3] and in [4] was “inactive” each time. For the same compound, the Potency result in [9] is “inactive”.
Regarding `CC(=O)OCCOCCOCCOC(C)=O`, the Potency result in experiment [1], in experiment [2], in experiment [8], in [3], in experiment [4] and in [9] was “inactive” each time.
In the case of `CCOC(=O)C(C)C(C)=O` (stereo not drawn), the Potency entry in experiment [1], in experiment [2], in [8], in experiment [3], in [4] and in experiment [9] was “inactive” each time. For the same compound, the activity change, positive = activation in [7] (at 92.4 µM (top of the series)) was 5% (inactive).
As to `C=CC(=O)OCCCCCCOC(=O)C=C`, the Potency was 114 µM (active) in experiment [1]; “inactive and 43.6 µM (active)” in [2]; 49 µM (active) in experiment [8]; 54.9 µM (active) in experiment [9]. Further, the activity change, positive = activation in experiment [7] (at 92.4 µM (top of the series)) was -0.87% (active) and -57.5% (active). Further, the Potency entry in experiment [3] and in experiment [4] was “inactive” in each case.
On to `CC1=CC(=O)c2ccccc2C1=O`, for which the Potency in experiment [5] is 40.1 µM (active); in experiment [6], 43.3 µM (active); in experiment [2], 43.6 µM (active); in experiment [8], 15.5 µM (active); in [4], 49 µM (active); in [9], 21.9 µM (active) and 23.9 µM (active). Further, the activity change, positive = activation in experiment [7] (at 42.5 µM (top of the series)) is -26.5% (inactive); in experiment [7] (at 92.4 µM (top of the series)), -78.8% (inactive). For the same compound, in [3], the Potency result is “inactive”.
Take `COC(=O)/C=C/c1ccccc1`: the Potency entry in experiment [2], in experiment [8] and in [4] was “inactive” throughout. Besides, the Potency entry is “inactive and 21.9 µM (active)” in experiment [3]; “inactive and 21.9 µM (active)” in experiment [9].
As to `CN(C)c1ccc(C(=C2C=CC(=[N+](C)C)C=C2)c2ccccc2)cc1`, the Potency is 596 nM (active) [middle of 4 runs] in experiment [6]; 11 µM (active) and 8.49 µM (active) and 7.56 µM (active) in experiment [2]; 2.13 µM (active) [middle of 4 runs] in experiment [8]; 17.4 µM (active) and 9.52 µM (active) and 10.7 µM (active) in experiment [9]. Further, the activity change, positive = activation in experiment [7] (at 42.5 µM (top of the series)) was -66.6% (inactive) and -76.7% (inactive) and -71.5% (inactive); in experiment [7] (at 92.4 µM (top of the series)), -71.3% (inactive). Also, the Potency result in [3] was “inactive”.
As for `Nc1ccc(O)cc1`, the Potency result in experiment [5], in [2], in [3] and in [4] was “inactive” each time. For the same compound, the activity change, positive = activation in experiment [7] (at 92.4 µM (top of the series)) was -66.4% (inactive). Also, the Potency in [8] was 32.1 µM (active) and inactive; in experiment [9], 25.5 µM (active) and inactive.
Turning to `COc1ccc(CCN2CCC(Nc3nc4ccccc4n3Cc3ccc(F)cc3)CC2)cc1`, the Potency in experiment [5] was 32.6 µM (active); in [2] it was 17.8 µM (active) and 13.4 µM (active); in [8] it was 6.3 µM (active) and 15.1 µM (active); in [4], 15.8 µM (active) and 10.7 µM (active); in experiment [9] it was 11.2 µM (active) and 23.9 µM (active). Also, the figures for the activity change, positive = activation in [7] (at 42.5 µM (top of the series)) and in [7] (at 92.4 µM (top of the series)) were -69.8% (inactive) and -76.4% (inactive), respectively. In addition, the Potency entry in [3] was “inactive”.
Take `COc1ccc(CCN(C)CCCC(C#N)(c2ccc(OC)c(OC)c2)C(C)C)cc1OC` (stereo not drawn): the Potency entry in experiment [3] and in experiment [9] was “inactive” each time.
`CNCCC(Oc1ccc(C(F)(F)F)cc1)c1ccccc1` (stereo not drawn): the Potency in experiment [5] is 112 µM (active) and 49.2 µM (active). For the same compound, the Potency result in [3] was “inactive”.
Consider `Nc1cc(Cl)c(-c2cc(Cl)c(N)cc2Cl)cc1Cl`, for which the Potency in experiment [5] was 101 µM (active) and 113 µM (active); in experiment [8], 6.91 µM (active) and 1.74 µM (active). The activity change, positive = activation in experiment [7] (at 92.4 µM (top of the series)) was -76.8% (inactive) and -62.3% (inactive). The Potency result in [3], in [4] and in experiment [9] was “inactive” each time.
As to `CC1COc2c(N3CCN(C)CC3)c(F)cc3c(=O)c(C(=O)O)cn1c23` (stereo not drawn), the Potency result in experiment [5], in [3] and in experiment [9] was “inactive” in each case.
